Reference: PubChem BioAssay (EPA / NIEHS)
The source made the active and inactive calls. How the source made its calls: active means hit-call score of the fitted dose curve at least 0.9, where 1 is the maximum; inactive means score below 0.9.

Test system: not listed separately
Experiment: ATG_M_06_CIS: Attagene CIS-FACTORIAL HepG2 Assay for M06 Transcription Factor (Internal Marker) (AID 2282950)
Details: HepG2 Attagene CIS-FACTORIAL M06 internal marker reporter; actives raise or lower the signal
Method in brief: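 Serves as a background control readout. Transfected HepG2 exposed to compounds for 24 h, then reporter transcripts quantified by fluorescent RT-PCR and capillary electrophoresis. Both directions fitted against DMSO baseline.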

| SMILES | outcome |
| --- | --- |
| CCCCCCCOC(=O)CCC | inactive |
| CC(C)(C)c1ccc(N)cc1 | inactive |
| CC(=O)Nc1nnc(S(N)(=O)=O)s1 | inactive |
| [Cl][Bi]([Cl])([c]1ccccc1)([c]1ccccc1)[c]1ccccc1 | inactive |
| CCCCC(CC)COC(=O)c1ccccc1O (stereo not drawn) | inactive |
| CCC(CC)C(=O)O | inactive |
| CCCCC(CC)COCC1CO1 (stereo not drawn) | inactive |
| CCC(C)OC(=O)c1ccc(O)cc1 (stereo not drawn) | inactive |
| O=C(O)CCCCCCCCCC(=O)O | inactive |
| COc1ccc(C(Cl)=C(c2ccc(OC)cc2)c2ccc(OC)cc2)cc1 | inactive |
| C=CC(=O)OCCC(=O)O | inactive |
| C=C(C)c1cccc(C(C)(C)N=C=O)c1 | inactive |

Target: Hypoxia-inducible factor 1-alpha (Homo sapiens) (UniProt Q16665)
Experiment: ATG_HIF1a_CIS: Attagene CIS-FACTORIAL HepG2 Assay for human Hypoxia Inducible Factor 1 (HIF1A) (AID 2282951)
Details: HepG2 Attagene cis-factorial HIF1a reporter transcription; actives raise or lower the signal
Method in brief: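 HepG2 cells transiently transfected with multiple cis-regulated reporter transcription units measure endogenous transcription factor activity. After 24 h exposure, reporter mRNA is quantified by RT-PCR with 6-FAM labelling, HpaI digestion and capillary electrophoresis. Bidirectional fitting against DMSO.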

Chain of Hypoxia-inducible factor 1-alpha (Homo sapiens) (Q16665 whole entry, looked up): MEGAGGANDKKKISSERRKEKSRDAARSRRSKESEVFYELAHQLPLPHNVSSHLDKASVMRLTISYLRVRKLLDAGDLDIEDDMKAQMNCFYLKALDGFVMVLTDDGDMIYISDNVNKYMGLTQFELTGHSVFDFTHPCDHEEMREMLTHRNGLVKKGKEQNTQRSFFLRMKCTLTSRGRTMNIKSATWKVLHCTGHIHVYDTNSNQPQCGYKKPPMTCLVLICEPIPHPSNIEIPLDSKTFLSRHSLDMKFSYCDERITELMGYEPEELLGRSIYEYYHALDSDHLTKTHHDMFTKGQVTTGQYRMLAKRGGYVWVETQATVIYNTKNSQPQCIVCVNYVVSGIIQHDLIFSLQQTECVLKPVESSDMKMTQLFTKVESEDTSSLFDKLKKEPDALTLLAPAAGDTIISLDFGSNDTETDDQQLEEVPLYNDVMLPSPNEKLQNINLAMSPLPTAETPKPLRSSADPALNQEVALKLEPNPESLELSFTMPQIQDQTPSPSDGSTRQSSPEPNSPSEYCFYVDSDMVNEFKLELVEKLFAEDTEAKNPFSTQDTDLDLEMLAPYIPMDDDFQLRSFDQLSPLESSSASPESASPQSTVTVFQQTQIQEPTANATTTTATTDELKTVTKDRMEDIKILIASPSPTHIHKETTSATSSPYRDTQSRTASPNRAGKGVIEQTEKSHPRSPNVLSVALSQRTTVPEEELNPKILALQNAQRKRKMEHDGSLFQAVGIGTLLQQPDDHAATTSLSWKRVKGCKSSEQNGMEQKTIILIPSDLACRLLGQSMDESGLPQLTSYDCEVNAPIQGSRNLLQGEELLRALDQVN

| SMILES | outcome | AC50 |
| --- | --- | --- |
| O=C1CCC(=O)N1Cl | inactive |  |
| OC1CCCCCCCCCCC1 | inactive |  |
| COC(=O)c1cc(Cl)ccc1[N+](=O)[O-] | inactive |  |
| c1ccc2c(c1)ccc1ncccc12 | inactive |  |
| O=C(Nc1ccccc1SSc1ccccc1NC(=O)c1ccccc1)c1ccccc1 | inactive |  |
| Cc1cccc(OCCOc2cccc(C)c2)c1 | inactive |  |
| c1ccc(CNCc2ccccc2)cc1 | inactive |  |
| CC(C)CCCCCOC(=O)CCS | inactive |  |
| O=c1[nH]c(=O)c2[nH]c(=O)[nH]c2[nH]1 | inactive |  |
| O=C(OCC1CCC2OC2C1)C1CCC2OC2C1 (stereo not drawn) | inactive |  |
| C=CC(=O)OCCOC(=O)C=C | inactive |  |
| O=c1[nH]nc(-c2ccc([N+](=O)[O-])o2)o1 | inactive |  |
| CCOC(=O)CC(C(C)=O)C(C)=O | inactive |  |
| O=C1CCCN1CCO | inactive |  |
| CCCCCCCCC(=O)OCC | inactive |  |
| CC(C)C1=CC2=CC[C@@H]3[C@](C)(CCC[C@@]3(C)C(=O)O)[C@H]2CC1 |  | 100 µM (active) |
